Sampled rows, rich in hits. Any-hit rate of the full collection: about 1.3%.
UGM FP inh = M. tuberculosis UGM enzyme inhibitors, primary screen, biochemical, fluorescence polarization, single point; AID 504406, 2011; inhibition, % at 10 µM; purified UGM, fluorescence polarization probe displacement; 0.06% of 320,000 active; in the data active means inhibition above about 10%, passing the limit was not always enough; inconclusive means no clear call, values can overlap the other calls
Target sequence (P9WIQ1 whole entry, looked up): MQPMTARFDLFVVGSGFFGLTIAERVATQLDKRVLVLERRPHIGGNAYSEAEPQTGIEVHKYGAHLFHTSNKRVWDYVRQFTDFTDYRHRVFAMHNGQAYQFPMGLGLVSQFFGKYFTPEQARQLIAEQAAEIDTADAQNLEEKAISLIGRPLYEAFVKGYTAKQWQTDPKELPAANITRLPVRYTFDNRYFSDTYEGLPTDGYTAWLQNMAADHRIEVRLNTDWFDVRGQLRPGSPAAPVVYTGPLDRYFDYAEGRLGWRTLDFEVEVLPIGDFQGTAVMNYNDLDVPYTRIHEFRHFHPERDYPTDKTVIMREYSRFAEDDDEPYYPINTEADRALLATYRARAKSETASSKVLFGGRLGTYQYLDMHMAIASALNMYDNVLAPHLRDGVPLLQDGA
BJeLR lethal = MLPCN primary cell-based screen for lethality selective to Ras in HRASV12 cells; inhibition, % (test concentration not listed); 0.17% of 300,000 active; BJeLR (HRASV12) viability, CellTiter-Glo ATP luminescence, 48 h; AID 1554, 2009; in the data active means inhibition above about 50%; inconclusive means no clear call, values can overlap the other calls
RecA intein inh = Mtb RecA intein splicing inhibitors, primary screen, biochemical, fluorescence, HTS; AID 2221, 2009; inhibition, % (concentration not given with the values); cell-free RecA intein splicing; Protein RecA (Mycobacterium tuberculosis (strain ATCC 25618 / H37Rv)), P9WHJ3; 0.75% of 290,000 active; in the data active means inhibition above about 30%; inconclusive means no clear call, values can overlap the other calls;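 further: 0% = vehicle wells and 100% = reference inhibitor control wells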
PrP UTR inh = inhibition of PrP 5' UTR reporter expression; cell-based PrP 5' UTR mRNA reporter, plate reader; inhibition, % (test concentration not listed); 0.35% of 340,000 active; in the data active means inhibition above about 52%; further: 0 = median of the neutral control wells
FadD28 binding = inhibitors of FadD28 bisubstrate probe binding, primary screen, biochemical, fluorescence polarization, single point; inhibition, % at 12.5 µM; 0.22% of 360,000 active; Mycobacterium tuberculosis FadD28 fatty-acid-AMP ligase; AID 588549, 2011; in the data active means inhibition above about 8.5%, passing the limit was not always enough; inconclusive means no clear call, values can overlap the other calls
Rv3671c protease = Rv3671c serine protease inhibitors, primary screen, biochemical, fluorescence polarization, M. tuberculosis H37Rv | 0.048% of 320,000 active | inhibition, % at 5.96 µM | AID 2606, 2010 | P9WHR9; in the data active means inhibition above about 38%;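 further: extracellular domain of Rv3671c used as enzyme; 0% = enzyme with DMSO and 100% = no enzyme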
PrP UTR cherry = prion 5' UTR mRNA inhibition, cherry-pick retest | shares compounds with PrP UTR inh | 48% of 1,100 active | cell-based prion protein 5' UTR reporter, plate reader | inhibition, % at 2.5 µM; in the data active means inhibition above about 54%; inconclusive means no clear call, values can overlap the other calls
Starred values were filed as active, the others as inactive; i = inactive; ? = inconclusive; . = no result shown.

SMILES	UGM FP inh	BJeLR lethal	RecA intein inh	PrP UTR inh	FadD28 binding	Rv3671c protease	PrP UTR cherry
COC(=O)C1CCC(=O)N1C(c1ccc(OC)cc1)c1cc(OC)c(OC)c(OC)c1 (configuration not stated)	.	.	.	56*	-2	.	89*
O=C1Cc2c([nH]c3ccc([N+](=O)[O-])cc23)-c2ccccc2N1	.	.	.	-24	-2	.	.
O=C(c1oc(=O)c2ccccc2c1-c1ccccc1)N1CCC(O)CC1	0	-5	-1	68*	0	-4	-21
C=CCn1c(C)cc(C2=NNC(=NC(C)(C)C)SC2)c1C	-3	7	6	65*	-3	14	66*
CCOC(=O)N1CCc2cc(OC)c(OC)c3c2c1cc1cc(OC)c(OC)cc13	.	.	.	-23	-2	.	.
Cc1ccc(-n2c([S-])c(C(=O)Nc3ccc(OC(F)F)cc3)[n+]3ccc(C(=O)NCCO)cc23)cc1C	3	-1	-4	78*	-4	0	0
Cc1ccc2nc(NC(=S)NC(=O)c3ccco3)sc2c1	2	-10	1	-95	-4	-12	.
CCCC(=O)NC(=S)Nc1c(C)cc(Br)cc1C	0	-6	18	-50	-2	-2	.
O=C(NCc1ccc(F)cc1)c1cc(C2CCCN(C(=O)CCCc3ccccc3)C2)on1 (configuration not stated)	.	.	.	.	-5	.	.
Cc1nc(SCC(=O)N2CCCC2=O)c2c(C)c(C)sc2n1	.	.	.	.	1	.	.
CC(=O)c1sc2c(c1OC(=O)c1ccc(Cl)cc1Cl)c(=O)n(-c1ccccc1)c(=S)n2-c1ccccc1	0	40	1	76*	-4	-6	62*
O=C(c1ccco1)N1CCN(C(=O)c2cc(-c3ccncc3)nc3ccc(Br)cc23)CC1	2	-1	1	-14	-4	-6	.
COc1ccc(CNC(=O)Nc2nnc([C@@H]3C[C@H](O)[C@@H](CO)O3)s2)cc1	.	.	.	.	-5	.	.
CCCCNC(=O)C1(C)CCN1Cc1ccc(C#N)cc1 (configuration not stated)	.	.	.	.	-3	.	.
O=C(CCN1C(=O)c2ccccc2S1(=O)=O)Nc1cc(Cl)ccc1Cl	3	13	0	-25	-2	-1	.
O=C(CN1C(=O)c2ccccc2S1(=O)=O)c1ccc(OC(F)F)cc1	-1	3	-1	67*	-3	-14	64*
CC(=O)c1cccc(NC(=O)CN2C(=O)NC(C)(C)C2=O)c1	0	.	.	-2	0	11	.
CCOC(=O)C1(C)CCCCCN1C(=O)/C=C/c1ccccc1 (configuration not stated)	.	.	.	.	-4	.	.
C=C(C=O)CC1CC(O)[C@]2(C)OC3CC4OC5C[C@]6(C)O[C@]7(C)CCC8OC9C[C@]%10(C)OC%11C(C)=CC(=O)OC%11CC%10OC9C[C@@H](C)C8OC7CC6O[C@]5(C)CC5OC5C4OC3CC2O1 (some centres not stated)	-1	38	2	85*	-1	-9	98*
COc1cc(/C=C/c2nc3ccccc3s2)cc(OC)c1O	-9	4	-14	-53	0	3	.
COc1cccc(CNC(=O)c2ccc3c(c2)N(C)CCS3)c1OC	-2	-5	-5	59*	-4	2	-30
CN(C)CC(C)(C)CNC(C(=O)Nc1ccc(Cl)cc1C(F)(F)F)c1ccccc1 (configuration not stated)	-6	1	-1	-21	-1	5	.
COc1cccc(NC2=C(NCCO)C(=O)c3ccccc3C2=O)c1	0	-2	11	-30	1	-6	.
COc1ccc(-c2cc3ncnc(Cl)c3s2)cc1	1	-9	3	-43	-1	0	.
CCCS(=O)(=O)c1cnc(C2COc3ccccc3O2)nc1N (configuration not stated)	1	20	-1	86*	0	-7	83*
SMILES	UGM FP inh	BJeLR lethal	RecA intein inh	PrP UTR inh	FadD28 binding	Rv3671c protease	PrP UTR cherry
Cc1ccc(CC(=O)OC(C)C(=O)NC2CCCCC2C)cc1C (configuration not stated)	-7	.	.	2	-2	-3	.
Cc1cc(C2=NNC(=NC3CC3)SC2)c(C)n1Cc1ccco1	-1	.	.	88*	-6	-2	87*
Cn1nnnc1SCC(=O)N1CCN(S(=O)(=O)c2ccccc2)CC1	-3	-1	-1	71*	-2	4	-22
CCN(c1ccc(NC(=O)COC(=O)C2CCN(c3ccc(C(F)(F)F)cn3)CC2)cc1)C(C)C	.	.	.	-39	-1	.	.
CCOC(=O)c1[nH]c2c(c1C)C(=O)CC(c1ccco1)C2 (configuration not stated)	1	42	1	61*	0	-6	93*
COc1ccccc1-n1c([S-])c(C(=O)Nc2ccccc2C(F)(F)F)[n+]2ccc(C(=O)NCCO)cc12	4	-4	-9	-18	-4	-6	.
CC(C)c1ccc2oc(-c3cc(N)ccc3O)nc2c1	-2	-7	-5	63*	1	-3	33
Cc1ccc(-c2nc(-c3ccccc3)no2)cc1	1	11	-3	9	-1	-1	.
Cc1ccc(Cl)cc1N1C(=O)CC(Sc2ccccc2N)C1=O (configuration not stated)	.	.	.	.	-1	.	.
COc1ccc2c3c([nH]c2c1)C(C)=NCC3	-2	11	i	-11	-6	-4	.
CC(C)Nc1nc(NCc2ccccc2)c2sccc2n1	.	.	.	.	-2	.	.
CCOc1ccc(NC(=O)c2ccccn2)cc1	-3	13	1	62*	-2	-5	72*
Cc1ccc(NC(=O)c2cc3ccccc3oc2=O)cc1S(=O)(=O)N(C)C	2	-1	1	90*	0	-4	90*
O=C(Nc1ccccc1)c1cnc2n(c1=O)CCS2	-1	3	1	56*	0	-7	-39
C(=C\c1ccc2ccccc2n1)/c1ccccc1	0	20	8	58*	-1	-3	25
Cc1ccc([N+](=O)[O-])c(OCCN2C(=O)NC(C)(C)C2=O)c1	-4	-4	1	53*	-4	3	-18
Cc1ccc(C(=O)O/N=C(\N)c2ccccn2)c(C)c1	-1	22	0	95*	-3	-5	97*
Cc1cc(C(=O)COc2cccnc2[N+](=O)[O-])c(C)n1-c1ccccc1	-2	19	-2	58*	-1	4	?
COc1cc(C2c3cc4c(cc3C(OC3OC5COC(c6cccs6)OC5C(O)C3O)C3COC(=O)C23)OCO4)cc(OC)c1O (configuration not stated)	-2	73*	-3	71*	0	-9	61*
